The nature of assay [1]: TOX21_p53_BLA_p2_viability: Viability Assessment in the Tox21 HCT-116 p53 Agonism Beta-lactamase Assay, Phase 2 (AID 2283591).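 Further: compound exposure lasted 16 h at 37 °C; actives lower the ATP signal meaning cytotoxicity.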 The essentials: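 HCT-116 p53-bla cells (4000/well) rested 5 h at 37C, then received compounds in DMSO (217-fold dilution) for 16 h at 37C, 5% CO2. After the CCF4 read, CellTiter-Glo was added; ATP luminescence was read after 30 min at room temperature.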

Assay [2] addresses Cellular tumor antigen p53 (Homo sapiens) (UniProt P04637). The assay is described as follows: TOX21_p53_BLA_p2_ratio: Tox21 HCT-116 p53 Agonism Beta-lactamase Assay, Ratio, Phase 2 (AID 2283592). The procedure, abridged:
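Cleaved-to-uncleaved substrate ratio (460 vs 530 nm) measured in HCT116 cells with an inducible beta-lactamase reporter linked to p53 activity. Compounds incubated 16 h at 37C before 2 h room-temperature CCF4-AM loading.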

Assay [3] shares this target. The assay is described as follows: TOX21_p53_BLA_p3_ratio: Tox21 HCT-116 p53 Agonism Beta-lactamase Assay, Ratio, Phase 3 (AID 2283596). The procedure, abridged:
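Cells were seeded at 4000/well, rested 5 h at 37C, then dosed with DMSO compound solutions (217-fold dilution) for 16 h. CCF4-AM substrate was loaded for 2 h at room temperature, and the 460/530 nm emission ratio was fitted for gain of signal versus DMSO.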

A short description of assay [4]: TOX21_p53_BLA_p4_viability: Viability Assessment in the Tox21 HCT-116 p53 Agonism Beta-lactamase Assay, Phase 4 (AID 2283597).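 Further: hits lower the luminescence signal meaning cytotoxicity.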 The procedure, abridged:
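Viability is taken as cellular ATP: after 16 h compound exposure of HCT116 cells and a 2 h room-temperature CCF4-AM substrate step, CellTiter-Glo reagent is added and luminescence is measured 30 min later.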

Assay [5] addresses Cellular tumor antigen p53 (Homo sapiens) (UniProt P04637). The assay is described as follows: TOX21_p53_BLA_p5_ratio: Tox21 HCT-116 p53 Agonism Beta-lactamase Assay, Ratio, Phase 5 (AID 2283599). The essentials:
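HCT-116 cells carrying a p53-inducible beta-lactamase reporter were seeded at 4000 cells/well and dosed after 5 h with compound in DMSO (217-fold dilution). After 16 h at 37C, CCF4-AM substrate was added for 2 h, and the 460/530 nm emission ratio was scored as gain-of-signal versus DMSO.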

Assay [6] can be described thus: TOX21_p53_BLA_p5_viability: Viability Assessment in the Tox21 HCT-116 p53 Agonism Beta-lactamase Assay, Phase 5 (AID 2283600). The essentials:
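Viability is taken from cellular ATP content, measured by luciferase luminescence in the same wells after the beta-lactamase ratio read. Cells are seeded at 4000 per well and exposed to DMSO-dissolved compounds, diluted 217-fold, for 16 h.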

Assay [7] addresses Cellular tumor antigen p53 (Homo sapiens) (UniProt P04637). The assay is described as follows: TOX21_p53_BLA_p4_ratio: Tox21 HCT-116 p53 Agonism Beta-lactamase Assay, Ratio, Phase 4 (AID 2283601). The essentials: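 HCT116 cells carrying an inducible beta-lactamase reporter were plated at 4000 cells/well, rested 5 h, then exposed to compounds in DMSO (217-fold dilution) for 16 h at 37C. CCF4-AM substrate was loaded 2 h at room temperature; 460/530 nm emission ratio scored gain-of-signal versus DMSO.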

Records with an inconclusive call do not appear. Calls of active or inactive are those of the source. How the source made its calls: active means hit-call score of the fitted dose curve at least 0.9, where 1 is the maximum; inconclusive means response in the unintended direction; inactive means score below 0.9.

Sequence of Cellular tumor antigen p53 (Homo sapiens) (P04637 whole entry, looked up): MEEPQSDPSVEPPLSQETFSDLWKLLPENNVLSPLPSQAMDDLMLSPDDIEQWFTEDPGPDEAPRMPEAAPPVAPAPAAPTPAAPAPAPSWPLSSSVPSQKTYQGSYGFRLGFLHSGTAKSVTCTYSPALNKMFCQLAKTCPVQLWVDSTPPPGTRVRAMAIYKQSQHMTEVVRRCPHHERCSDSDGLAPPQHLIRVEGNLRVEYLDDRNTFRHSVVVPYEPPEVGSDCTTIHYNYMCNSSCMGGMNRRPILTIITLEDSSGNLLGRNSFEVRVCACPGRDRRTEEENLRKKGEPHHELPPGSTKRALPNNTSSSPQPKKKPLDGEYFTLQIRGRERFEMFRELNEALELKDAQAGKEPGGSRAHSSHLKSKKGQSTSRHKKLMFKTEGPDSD

The AC50 is the midpoint of the concentration-response curve, whichever way the signal moves. `CN(C)c1ccc(C2(c3ccc(N(C)C)cc3)OC(=O)c3cc(N(C)C)ccc32)cc1`: the result in assay [1], in assay [4], in assay [5] and in assay [6] was inactive. Also, the AC50 in assay [2] is 60.7 µM (active); in assay [3], 13.5 µM (active); in assay [7], 38.5 µM (active).

`CCOC(=O)c1cccc(N)c1`: the compound was classed as inactive in assay [1], in assay [2], in assay [3], in assay [4], in assay [5] and in assay [6]. The outcome in assay [7] was inactive.

With `CC(C)C(O)C(C)(C)CO` (stereo unspecified), the compound was called inactive in assay [1], in assay [2], in assay [3], in assay [4], in assay [5] and in assay [6]. In assay [7], the result was inactive.

On to `OCc1ccccn1`, for which the call in assay [1], in assay [2], in assay [3], in assay [4], in assay [5] and in assay [6] was inactive. The outcome in assay [7] was inactive.

For the compound `CCN(CC)C(C)=O`, the result in assay [1], in assay [2], in assay [3], in assay [4], in assay [5] and in assay [6] was inactive. The result in assay [7] was inactive.

Consider `Brc1c2ccccc2cc2ccccc12`, for which the compound was called inactive in assay [1], in assay [2], in assay [3], in assay [4], in assay [5] and in assay [6]. In assay [7], the outcome was inactive.

In the case of `NC(=O)c1ncn([C@@H]2O[C@H](CO)[C@@H](O)[C@H]2O)c1O`, the compound was classed as inactive in assay [1], in assay [2], in assay [3], in assay [4], in assay [5] and in assay [6]. For the same compound, the outcome in assay [7] was inactive.

Consider `CC(CN(C)C)C(C)(O)Cc1ccc(Cl)cc1` (stereo unspecified), for which the call in assay [1], in assay [2], in assay [3], in assay [4], in assay [5] and in assay [6] was inactive. Besides, in assay [7], the result was inactive.

As for `Cc1cc(NS(=O)(=O)c2ccc(N)cc2)nc(C)n1`, the outcome in assay [1], in assay [2], in assay [3], in assay [4], in assay [5] and in assay [6] was inactive. In addition, the outcome in assay [7] was inactive.

In the case of `Nc1cc(Cl)c([N+](=O)[O-])cc1O`, the compound was classed as inactive in assay [1], in assay [2], in assay [3], in assay [4], in assay [5] and in assay [6]. In assay [7], the outcome was inactive.

For `O=CC(=O)c1ccccc1`, the outcome in assay [1], in assay [2], in assay [3], in assay [4], in assay [5] and in assay [6] was inactive. In assay [7], the result was inactive.

For `Cc1ccccc1C(=O)N1CC/C(=N\OS(=O)(=O)O)c2ccc(Cl)cc21`, the outcome in assay [1], in assay [2], in assay [3], in assay [4], in assay [5] and in assay [6] was inactive. Further, the outcome in assay [7] was inactive.

Turning to `CC(C)Nc1ccccc1`, the outcome in assay [1], in assay [2], in assay [3], in assay [4], in assay [5] and in assay [6] was inactive. Moreover, in assay [7], the outcome was inactive.

Regarding `N#C/C(=C1\SCC(c2ccccc2Cl)S1)n1ccnc1` (stereo unspecified), the call in assay [1], in assay [2], in assay [3], in assay [4], in assay [5] and in assay [7] was inactive.

For `CN=C(NC#N)NCCSCc1csc(N=C(N)N)n1`, the compound was called inactive in assay [1], in assay [2], in assay [3], in assay [4], in assay [5] and in assay [7].

Turning to `CC(C)NCC(O)c1ccc(NS(C)(=O)=O)cc1` (stereo unspecified), the compound was called inactive in assay [1], in assay [2], in assay [3], in assay [4], in assay [5] and in assay [6]. For the same compound, the outcome in assay [7] was inactive.

Consider `c1ccc(CN(CC2=NCCN2)c2ccccc2)cc1`, for which the compound was called inactive in assay [1], in assay [2], in assay [3], in assay [4], in assay [5] and in assay [6]. The result in assay [7] was inactive.

For the compound `N#Cc1ccc2c(c1)N(CCCN1CCC(O)CC1)c1ccccc1S2`, the compound was classed as inactive in assay [1], in assay [3], in assay [4] and in assay [6]. For the same compound, the values for the AC50 in assay [2], in assay [5] and in assay [7] were 40.4 µM (active), 35.4 µM (active) and 25.1 µM (active), respectively.

In the case of `CCCOC(=O)C(C)O` (stereo unspecified), the outcome in assay [1], in assay [2], in assay [3], in assay [4], in assay [5] and in assay [6] was inactive. Further, the outcome in assay [7] was inactive.

As for `O=C(Nc1ccc(C(=O)O)c(O)c1)c1ccccc1`, the compound was classed as inactive in assay [1], in assay [2], in assay [3], in assay [4], in assay [5] and in assay [6]. Further, in assay [7], the outcome was inactive.

`CC(C)NC(=O)c1ccccc1N`: the compound was classed as inactive in assay [1], in assay [2], in assay [3], in assay [4], in assay [5] and in assay [6]. In assay [7], the outcome was inactive.

Turning to `O=C(O)C(S)C(S)C(=O)O` (stereo unspecified), the result in assay [1], in assay [2], in assay [3], in assay [4], in assay [5] and in assay [6] was inactive. In addition, the outcome in assay [7] was inactive.

Regarding `Nc1ccc(Oc2ccc(Cl)cc2)cc1`, the result in assay [1], in assay [2], in assay [3], in assay [4], in assay [5] and in assay [6] was inactive. Further, the result in assay [7] was inactive.

Take `CC(=O)OC[C@H]1O[C@@H](n2ncc(=O)[nH]c2=O)[C@H](OC(C)=O)[C@@H]1OC(C)=O`: the compound was classed as inactive in assay [1], in assay [4] and in assay [6]. Further, the AC50 in assay [2] is 2.04 µM (active); in assay [3], 3.15 µM (active); in assay [5] it was 2.02 µM (active); in assay [7], 2.61 µM (active).

In the case of `NCCNCCNCCN`, the call in assay [1], in assay [2], in assay [3], in assay [4], in assay [5] and in assay [6] was inactive. Besides, in assay [7], the outcome was inactive.

As for `CC1(O)CCC(C(C)(C)O)CC1` (stereo unspecified), the result in assay [1], in assay [2], in assay [3], in assay [4], in assay [5] and in assay [6] was inactive. In assay [7], the outcome was inactive.

Turning to `Cc1occc1S`, the compound was classed as inactive in assay [1], in assay [2], in assay [3], in assay [4], in assay [5] and in assay [7].

These data come from PubChem BioAssay (EPA / NIEHS).
